{"source": "PubChem BioAssay", "target": "Pantothenate synthetase (Mycobacterium tuberculosis (strain ATCC 25618 / H37Rv)) (UniProt P9WIL5)", "sequence (P9WIL5 whole entry, looked up)": "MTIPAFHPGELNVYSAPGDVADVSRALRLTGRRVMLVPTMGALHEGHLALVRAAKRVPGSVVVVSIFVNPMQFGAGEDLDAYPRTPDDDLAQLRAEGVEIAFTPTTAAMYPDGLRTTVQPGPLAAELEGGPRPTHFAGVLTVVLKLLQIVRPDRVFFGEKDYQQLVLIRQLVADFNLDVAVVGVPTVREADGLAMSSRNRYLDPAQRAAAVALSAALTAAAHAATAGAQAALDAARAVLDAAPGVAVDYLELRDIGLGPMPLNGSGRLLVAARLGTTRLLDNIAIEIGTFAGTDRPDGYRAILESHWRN", "test": "Recombinant Mtb pantothenate synthetase (PanC) inhibitors, coupled enzyme, confirmatory (AID 375);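 note: 0% = full reaction with vehicle and 100% = no enzyme background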", "conditions": "coupled enzyme assay; at 10 µM, stronger effect = higher value", "note": "A number with no mark means an inactive call. The rule behind the calls is not given here."}
{"compound": "COc1ccccc1N(CC(=O)NC1CCCC1)C(=O)CCC(=O)Nc1cc(C)on1", "values": [{"measurement": "inhibition", "value": 0, "unit": "%"}]}
{"compound": "Cn1c(C(=O)N2CCCC(C(=O)NCCCc3ccccc3)C2)cc2sccc21", "note": "(stereo unspecified)", "values": [{"measurement": "inhibition", "value": 0, "unit": "%"}]}
{"compound": "Cc1nc2ccc(S(=O)(=O)NCC(=O)N(C)Cc3ccco3)cc2s1", "values": [{"measurement": "inhibition", "value": 0, "unit": "%"}]}
{"compound": "O=C(O)COc1cccc(NC(=O)C2CCCO2)c1", "note": "(stereo unspecified)", "values": [{"measurement": "inhibition", "value": 0, "unit": "%"}]}
{"compound": "C=CCNC(=O)C1CC(=O)N(c2ccc(OCC(=O)Nc3ccc(OC)cc3)cc2)C1", "note": "(stereo unspecified)", "values": [{"measurement": "inhibition", "value": 0, "unit": "%"}]}
{"compound": "COc1ccc(CN2C(=O)c3cccnc3C2Nc2cc(Cl)ccc2OC)cc1", "note": "(stereo unspecified)", "values": [{"measurement": "inhibition", "value": 3, "unit": "%"}]}
{"compound": "Clc1ccc(Cl)c(-c2nn3c(COc4ccccc4)nnc3s2)c1", "values": [{"measurement": "inhibition", "value": 4, "unit": "%"}]}
{"compound": "CN(C)S(=O)(=O)c1ccc(/C(O)=C2/C(=O)C(=O)N(CCN3CCCCC3)C2c2cccnc2)cc1", "note": "(stereo unspecified)", "values": [{"measurement": "inhibition", "value": 0, "unit": "%"}]}
{"compound": "COc1ccc(N2CCN(Cc3cc(=O)oc4cc(C)c(Cl)c(C)c34)CC2)cc1", "values": [{"measurement": "inhibition", "value": 6, "unit": "%"}]}
{"compound": "O=C(NCc1cccs1)C(Cc1ccccc1)NS(=O)(=O)c1cccs1", "note": "(stereo unspecified)", "values": [{"measurement": "inhibition", "value": 8, "unit": "%"}]}
{"compound": "O=C(CC(CC(=O)c1ccccc1)C(=O)O)c1ccccc1", "values": [{"measurement": "inhibition", "value": 3, "unit": "%"}]}
{"compound": "O=C(NC1CCCc2ccccc21)c1ccc(CNc2c(N3CCOCC3)c(=O)c2=O)cc1", "note": "(stereo unspecified)", "values": [{"measurement": "inhibition", "value": 0, "unit": "%"}]}
{"compound": "CCCCN(C)CCCNC(=O)CC1Oc2ccccc2NC1=O", "note": "(stereo unspecified)", "values": [{"measurement": "inhibition", "value": 6, "unit": "%"}]}
{"compound": "CCC(=O)Nc1ccc(NC(=O)c2ccccn2)cn1", "values": [{"measurement": "inhibition", "value": 0, "unit": "%"}]}
{"compound": "Cc1cc(NC(=O)CSc2ccc(Cl)cc2)no1", "values": [{"measurement": "inhibition", "value": 0, "unit": "%"}]}
{"compound": "Cc1cccc(OCCCc2c(C)n[nH]c2C)c1", "values": [{"measurement": "inhibition", "value": 0, "unit": "%"}]}
{"compound": "CCOc1ccc(NC(=O)c2ccc3c(c2)N(Cc2ccc(F)cc2)C(=O)CS3=O)cc1", "note": "(stereo unspecified)", "values": [{"measurement": "inhibition", "value": 10, "unit": "%"}]}
{"compound": "CCN(CC)S(=O)(=O)c1ccc2[nH]cc(C(=O)NCCC3=CCCCC3)c(=O)c2c1", "values": [{"measurement": "inhibition", "value": 0, "unit": "%"}]}
{"compound": "COc1cc(NC(=O)c2cc(-n3cnnc3)ccc2Cl)cc(OC)c1", "values": [{"measurement": "inhibition", "value": 2, "unit": "%"}]}
{"compound": "CCOc1ccc(NS(=O)(=O)c2cc(Cl)ccc2OC)cc1", "values": [{"measurement": "inhibition", "value": 4, "unit": "%"}]}
{"compound": "Cc1cc2c(=O)n(CC(=O)N3CCN(c4ccccc4)CC3)cnc2s1", "values": [{"measurement": "inhibition", "value": 0, "unit": "%"}]}
{"compound": "O=c1oc2cc(O)ccc2c2oc3cc(O)ccc3c12", "values": [{"measurement": "inhibition", "value": 7, "unit": "%"}]}
{"compound": "CN(C)CCOC(c1ccccc1)c1ccccc1", "values": [{"measurement": "inhibition", "value": 0, "unit": "%"}]}
{"compound": "Cc1cc(Cl)ccc1OCCCC(=O)N1CCOCC1", "values": [{"measurement": "inhibition", "value": 0, "unit": "%"}]}
{"compound": "c1ccc2oc(SCc3cn4ccccc4n3)nc2c1", "values": [{"measurement": "inhibition", "value": 0, "unit": "%"}]}
{"compound": "COc1ccc(CNC(=O)c2ccc(CN3CCOCC3)cc2)cc1", "values": [{"measurement": "inhibition", "value": 8, "unit": "%"}]}
{"compound": "CCCNC(=O)c1cc(S(=O)(=O)N2CCc3ccccc32)ccc1F", "values": [{"measurement": "inhibition", "value": 0, "unit": "%"}]}
{"compound": "COc1ccc(CN2C(=O)C(O)(CC(=O)c3c(C)n[nH]c3C)c3ccccc32)cc1OC", "note": "(stereo unspecified)", "values": [{"measurement": "inhibition", "value": 0, "unit": "%"}]}
{"compound": "COc1cccc(-c2cc(C(=O)NCc3ccc(Cl)cc3)no2)c1", "values": [{"measurement": "inhibition", "value": 0, "unit": "%"}]}
{"compound": "O=C(Cn1ccc2ccccc2c1=O)NCCC(=O)N1CCN(C2CCCCC2)CC1", "values": [{"measurement": "inhibition", "value": 5, "unit": "%"}]}
{"compound": "Cn1c(=O)[nH]c(=O)c2c1nc(N1CCNCC1)n2CCOc1ccccc1", "values": [{"measurement": "inhibition", "value": 0, "unit": "%"}]}
{"compound": "Cn1cccc1C(=O)NC(=O)CSc1nnc(C2CC2)n1-c1ccccc1", "values": [{"measurement": "inhibition", "value": 0, "unit": "%"}]}
{"compound": "CC1NC(=O)NC1CCCCCC(=O)NCCc1ccccc1", "note": "(stereo unspecified)", "values": [{"measurement": "inhibition", "value": 2, "unit": "%"}]}
{"compound": "Cc1nc(NC(=O)C2CC3CCCC(C2)C3=O)sc1C", "note": "(stereo unspecified)", "values": [{"measurement": "inhibition", "value": 0, "unit": "%"}]}
{"compound": "Cc1noc(C)c1CSc1nnc(-c2ccncc2)n1-c1cccc(Cl)c1C", "values": [{"measurement": "inhibition", "value": 0, "unit": "%"}]}
{"compound": "COc1cc(OC)c(C2N(C)c3ccccc3N2C)cc1OC", "values": [{"measurement": "inhibition", "value": 0, "unit": "%"}]}
{"compound": "COc1cc(S(=O)(=O)n2nnc3ccccc32)c(OC)cc1Cl", "values": [{"measurement": "inhibition", "value": 3, "unit": "%"}]}
{"compound": "O=C(NC1CCCC1)c1ccc(S(=O)(=O)N2CCCC2)cc1", "values": [{"measurement": "inhibition", "value": 0, "unit": "%"}]}
{"compound": "CCOc1ccc(-c2cc(C(=O)N3CCN(c4ccccn4)CC3)c3ccccc3n2)cc1", "values": [{"measurement": "inhibition", "value": 2, "unit": "%"}]}
{"compound": "COC(=O)n1c(=S)oc2cc(Cl)ccc21", "values": [{"measurement": "inhibition", "value": 0, "unit": "%"}]}
{"compound": "CCn1c(CCC(=O)Nc2nc3c(s2)CCCC3)nc2cc(S(=O)(=O)N(C)C)ccc21", "values": [{"measurement": "inhibition", "value": 3, "unit": "%"}]}
{"compound": "CSc1nc(N)nc(SCCS(=O)(=O)c2ccc(Cl)cc2)c1C#N", "values": [{"measurement": "inhibition", "value": 0, "unit": "%"}]}
{"compound": "Cc1cc(NS(=O)(=O)c2ccc(NC(=O)COc3ccc(Cl)cc3)cc2)no1", "values": [{"measurement": "inhibition", "value": 9, "unit": "%"}]}
{"compound": "CC(C)CNS(=O)(=O)c1ccc(CCC(=O)N2CCOCC2)cc1", "values": [{"measurement": "inhibition", "value": 0, "unit": "%"}]}
{"compound": "COc1cccc(CNC(=O)CCS(=O)(=O)c2cccc3nsnc23)c1", "values": [{"measurement": "inhibition", "value": 6, "unit": "%"}]}
{"compound": "CC1=C(n2nnc3ccccc32)C(c2ccccc2)C(C#N)=C(N)O1", "note": "(stereo unspecified)", "values": [{"measurement": "inhibition", "value": 5, "unit": "%"}]}
